In all, about 59,000 sequences were measured (the read-out: median about -0.00055, lowest 2% from about -2 on). This is one part of a sample in which the lowest values are shown more often than they occur.

The assay is described as follows: Identification of proteins required for the processing of the EWS-FLI1 nascent transcript.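 Also: robust z of luciferase light less the median z of siRNAs with the same seed.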 The note with it: TC32 Ewing sarcoma NR0B1-luc vs CMV-luc (EWS-FLI1 target promoter against control promoter), 48 h; screened at 20 nM (by protocol). An outline of the steps:
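TC32 Ewing sarcoma cells carrying NR0B1-promoter or CMV-promoter luciferase reporters were reverse-transfected with single siRNAs at 20 nM, three per gene genome-wide. Luminescence was read after 48 h and normalized to non-targeting controls.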
For ACUAGGAUCACGACUUUCC against SLC30A9, the seed-corrected z-score was -0.286.

For UACUAGAGCAGUGUCUGAG against DNPH1, the seed-corrected z-score was found to be 0.502.

The sequence AUUGUAUACAGCGAGUUCU against GP1BA had a seed-corrected z-score of 0.181.

Sequence AUACUGGAUAUCAUAGUUC against ARG2 showed a seed-corrected z-score of -2.32.

Turning to UUGAGUCUUAGCAAUGUGA against KIAA0895L, the seed-corrected z-score was -0.000345.

As to UUCCGAAAUGAAAAGGAUC against GMPR2, the seed-corrected z-score amounted to 0.18.

The sequence UUUCAUAAUUGUCUCACUG against MTHFD2 gave a seed-corrected z-score of 0.341.

Take UCUGGGCGUAGACAACUGC against CNTFR: the seed-corrected z-score is -2.12.

Turning to UGAAGAUCCAGCAAGUAUC against 6-Mar, the seed-corrected z-score was 0.65.

As to UCACCUUGAAGCUAUAACC against ERCC3, the seed-corrected z-score was 0.757.

Consider UAAAGGGAACGAAACACCC against HSPA1B, for which the seed-corrected z-score was 1.45.

The sequence UCCUCGUUCAGCACCCUUC against DNAJB13 had a seed-corrected z-score of -0.18.

The sequence UUGUUAAUCUGGUCAAUUG against GRM8 displayed a seed-corrected z-score of 0.169.

The sequence UUCCGUUUAAUUUCAACUG against BRCA2 came in with a seed-corrected z-score of 0.32.

With UUGAGUAAGAGAUGGACCC against ZNF184, the seed-corrected z-score is -0.444.

In turn, AUGCUAGUCAAAAGAAUCG against FBXO40 yielded a seed-corrected z-score of 0.266.

As to AUAGUUGCAAUCAAACGAG against SFT2D2, the seed-corrected z-score was -3.87.

AAAUUUCACAGGUAAUAUG against OR13D1 registered a seed-corrected z-score of -0.485.

UCUUGAAUUGAGCAAGUCC against MGAT5 displayed a seed-corrected z-score of 0.401.

Sequence AAAUAAAACGUACAAAUAC against SCRT1 displayed a seed-corrected z-score of 0.713.

Regarding UCCAUGGUACUUCUUAUGC against TMEM127, the seed-corrected z-score was -2.9.

UAUGCUCUCUGAUCGAAUG against ATG16L1 registered a seed-corrected z-score of 0.136.

With UGGGUCAUGUGCUCUAUCC against HDGFL1, the seed-corrected z-score stood at -0.0953.

Consider AUUAUGAGCAUGCAGGUUC against ANKRD6, for which the seed-corrected z-score was determined as 1.1.

Take AGAGGUCUGAGCACAGUUC against HSPA6: the seed-corrected z-score was -1.34.

As to UACAGAGAAAGGUAGCGGU against GPR3, the seed-corrected z-score was -2.23.

For UUUGGAGACAACAAGGUCG against SYN3, the seed-corrected z-score is -0.442.

UUACUUUUAGUUCAUACAG against SOX1 returned a seed-corrected z-score of -0.0466.

With UCCUCCUUGUCCAUGAUGC against CDC42EP4, the seed-corrected z-score turned out to be 0.732.

The sequence UUAGUGGUCAUGGGCUUCC against GTF2F1 registered a seed-corrected z-score of -0.176.

In turn, UUAGGCUCUUUGUAUGUCC against ELOVL4 returned a seed-corrected z-score of 0.198.

The sequence UGAUGCACGAGAAGAAGCC against KCNK3 displayed a seed-corrected z-score of -13.5.

For AAUGUUGUUCUGUUUGUCC against FAM122C, the seed-corrected z-score was -1.09.

UACAUCUAAUUCACAGUUC against F9: the seed-corrected z-score was 0.676.

AAUGUAUCAAGUAUGUCGG against C16orf62 yielded a seed-corrected z-score of -2.25.

For UAUCAGACAAUUCAUCCGG against LONRF2, the seed-corrected z-score was -0.662.

AAAGCCAGGAGUUCCGCUG against GNG8 came in with a seed-corrected z-score of -0.7.

The sequence AAAGCGUAGAAAAUAUCCC against DNAH5 registered a seed-corrected z-score of -0.0906.

The sequence UCCUUGUCGACAACGAGUG against GAPVD1 displayed a seed-corrected z-score of -3.68.

Regarding UUUGGGAUCAAAUCGGUGG against NAPSA, the seed-corrected z-score was 0.0625.

In the case of UCUACAUCAAUAACAGAGG against C5orf28, the seed-corrected z-score was 0.545.

The sequence AUAAAUGGUGGUUUAAGGU against METTL2B registered a seed-corrected z-score of -0.343.

The sequence AUCUUUGUUGCGGAGACUG against OR2T34 displayed a seed-corrected z-score of -0.514.

The sequence UUCUUCUUAGAUUUAUGCC against RPL3 had a seed-corrected z-score of -2.09.

In turn, UGAUGAAGUAGAGACGUGC against EXTL2 came in with a seed-corrected z-score of 0.177.

Sequence AAAUGGAAAUUCUCGAUGU against HTN1 gave a seed-corrected z-score of 0.36.

Sequence UCUGUUUGAUGUUAGGUUG against PACS1 showed a seed-corrected z-score of -0.0479.

The sequence UCUGGAAUUUGACUGCUCG against RPL24 returned a seed-corrected z-score of -0.838.

The sequence UCAUCUACCUGUAUUACCU against CDCA8 displayed a seed-corrected z-score of -0.479.

In turn, UUCAAUUCCAGCAACAUAA against CLDND1 gave a seed-corrected z-score of -0.35.

AUCUGGUUGCUUUUUAUCC against FAM60A: the seed-corrected z-score was -3.49.

In the case of AGUUAUAUCAGUCGUGAUC against FERMT2, the seed-corrected z-score is 0.187.

With UAUAGAUGCGAAUCCUUUC against C17orf97, the seed-corrected z-score was -0.421.

UUACGAAUGACAUCCUUUG against CKAP5 came in with a seed-corrected z-score of -2.84.

With AUUCUUCUAGGCAUUGCCC against PDE6D, the seed-corrected z-score was determined as 0.469.

On to UACUUGGACAAGUCCAAGA against LSM7, for which the seed-corrected z-score is 0.593.

The sequence AACUUUUCACUGGUGACCC against C7orf55 registered a seed-corrected z-score of -0.00837.

UGACGGAUCAGUCUUAGCC against ATP5O displayed a seed-corrected z-score of -0.31.

Sequence UUAUCUUGCAGCAAAGCAC against LYZ gave a seed-corrected z-score of -1.35.

As to AGAUCUACUAGUUCUUGUG against LRCH1, the seed-corrected z-score was found to be 0.758.

Sequence UAGGCAAAAACAGUCCACC against B3GNT8 had a seed-corrected z-score of -0.0844.

Sequence AAUGGUCUUGUUGGUCUCC against TSNARE1 registered a seed-corrected z-score of -2.7.

In turn, UUCAUGUCCAGGAUAUCCC against OBFC1 came in with a seed-corrected z-score of -0.538.

Regarding UUCUGGAGCAGACCUGUCC against DKK4, the seed-corrected z-score is 0.057.

The sequence AUCGGUAAGAUCCUAAUGG against VPS13A showed a seed-corrected z-score of 0.281.

Consider UUAAUUCUCGGAUGUGCUC against ANXA11, for which the seed-corrected z-score was 0.143.

For the origin of these results see PubChem BioAssay AID1159506 (National Center for Advancing Translational Sciences (NCATS), 2015).
